Records with an inconclusive call do not appear. Activity calls are given as the source filed them. The call rests on the fitted dose curve; in most records, active means well fitted inhibition curve with a large enough effect; inconclusive means small, poorly fitted or top-dose-only effect; inactive means flat fitted curve, though single readings scatter.
Each compound was assayed against Calcium and integrin-binding protein 1 (Homo sapiens) (UniProt Q99828) (assay: Primary qHTS for Identification of Calcium Integrin Binding Protein 1 (CIB1) Competitor (AID 1508620;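 further: GST tagged CIB1 binding a fluorescein labelled alphaIIb integrin peptide tracer; top concentration of the series differs between compounds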)). Conditions: CIB1-GST / FITC-alphaIIb peptide fluorescence polarization; series mostly up to 114 µM; activity change, negative = inhibition: at the top concentration.
Calcium and integrin-binding protein 1 (Homo sapiens), sequence (Q99828 whole entry, looked up): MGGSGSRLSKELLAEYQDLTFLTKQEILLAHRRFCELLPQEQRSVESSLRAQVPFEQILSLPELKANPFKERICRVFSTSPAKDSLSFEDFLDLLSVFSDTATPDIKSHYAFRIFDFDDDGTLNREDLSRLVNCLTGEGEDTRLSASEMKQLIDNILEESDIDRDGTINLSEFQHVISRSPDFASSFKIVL
Outline: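 CIB1-GST (1 uM final) and compound incubated 15 min at room temperature before adding FITC-alphaIIb peptide tracer (100 nM final). Competition for binding read by fluorescence polarization (ex 480, em 540) after another 15 min at room temperature.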
On the % scale 0 is the no-effect control and ±100 the full control effect.

| SMILES | activity change, negative = inhibition | Potency |
| --- | --- | --- |
| Cc1ccc(S(=O)(=O)Nc2cnccc2C(=O)Nc2nc(-c3ccncc3)cs2)cc1 | -22.3% (inactive) | – |
| Cc1ccc(S(=O)(=O)Nc2ccccc2C(=O)Nc2nc(-c3ccccc3)c(Br)s2)cc1 | 4.77% (inactive) | – |
| Cc1ccc(S(=O)(=O)Nc2cnccc2C(=O)Nc2ccc(-c3nc4ccccc4[nH]3)cc2)cc1 | 2.83% (inactive) | – |
| O=C(Nc1ccc([S+](=O)([O-])Nc2nccs2)cc1)c1ncn[nH]1 | -16.5% (inactive) | – |
| COc1ccc(-c2csc(NC(=O)c3ccccc3NS(=O)(=O)c3ccc(C)cc3)n2)cc1 | -17.2% (inactive) | – |
| CCCCCC1CCC(C(=O)Nc2ccc(S(=O)(=O)Nc3nccs3)cc2)CC1 (stereo not given) | -2.42% (inactive) | – |
| CCOC(=O)C1CCC(C(=O)Nc2ccc([S+](=O)([O-])Nc3nccs3)cc2)CC1 (stereo not given) | -0.3% (inactive) | – |
| Cc1ccc([S+](=O)([O-])n2cc(-c3ccc(-c4ccccc4)cc3)c3ccccc32)cc1 | 3.19% (inactive) | – |
| Cc1ccc(S(=O)(=O)Nc2cnccc2C(=O)Nc2ccc(S(=O)(=O)Nc3nccs3)cc2)cc1 | -18.2% (inactive) | – |
| O=C(Nc1ccc(S(=O)(=O)Nc2nccs2)cc1)c1ccncc1 | 3.2% (inactive) | – |
| Cc1ccc(S(=O)(=O)Nc2ccccc2C(=O)Nc2nc(-c3ccc(Cl)cc3)cs2)cc1 | 5.23% (inactive) | – |
| COC(=O)c1ccc(NC(=O)c2cc(-c3ccc(C)c(C)c3)nc3ccccc23)cc1 | 5.15% (inactive) | – |
| O=C(O)c1cccc(S(=O)(=O)Nc2nccs2)c1 | -6.73% (inactive) | – |
| O=C(Cc1ccccc1)Nc1ccc(S(=O)(=O)Nc2nccs2)cc1 | -3.61% (inactive) | – |
| CCNC(=O)C1CCC(C(=O)Nc2ccc([S+](=O)([O-])Nc3nccs3)cc2)CC1 (stereo not given) | -0.895% (inactive) | – |
| O=C(Nc1ccc([S+](=O)([O-])Nc2nccs2)cc1)C1CCNCC1 | 0.0583% (inactive) | – |
| CCCCCN1CCC(C(=O)Nc2ccc([S+](=O)([O-])Nc3nccs3)cc2)CC1 | 2.86% (inactive) | – |
| O=c1[nH]c(CN2CCOCC2)nc2sc3c(c12)CCCC3 | 1.81% (inactive) | – |
| CCCC1CCC(C(=O)Nc2ccc(S(=O)(=O)Nc3nccs3)cc2)CC1 (stereo not given) | -0.317% (inactive) | – |
| Cc1ccc(-c2cc(C(=O)N3CC[S+](=O)([O-])CC3)c3ccccc3n2)cc1C | 1.62% (inactive) | – |

| SMILES | activity change, negative = inhibition | Potency |
| --- | --- | --- |
| Cc1ccc(-c2cc(C(=O)O)c3cccc(C)c3n2)cc1C | -1.99% (inactive) | – |
| O=C(Nc1nc(-c2ccccc2)cs1)c1cccc(NS(=O)(=O)c2nccs2)c1 | -15.3% (inactive) | – |
| Cc1ccc(S(=O)(=O)Nc2cc(F)ccc2C(=O)Nc2nc(-c3ccccc3)cs2)cc1 | -14.4% (inactive) | – |
| O=C(Nc1ccc(S(=O)(=O)Nc2nccs2)cc1)c1cccc2ccccc12 | 15.7% (inactive) | – |
| Clc1nc(CN2CCOCC2)nc2sc3c(c12)CCC3 | -9.4% (inactive) | – |
| Cc1ccc(S(=O)(=O)Nc2cnccc2C(=O)Nc2ccncc2)cc1 | -0.724% (inactive) | – |
| Cc1ccc(-c2cc(C(=O)NCC[S+](=O)([O-])O)c3ccccc3n2)cc1C | -3.28% (inactive) | – |
| Cc1ccc(S(=O)(=O)NCCC(=O)Nc2nc(-c3ccccc3)cs2)cc1 | -3.1% (inactive) | – |
| O=S(=O)(Nc1nc(CN2CCOCC2)nc2sc3c(c12)CCCC3)c1ccc2ccccc2c1 | -9.04% (inactive) | – |
| O=C(Nc1ccc([S+](=O)([O-])Nc2nccs2)cc1)c1ccccn1 | 2.62% (inactive) | – |
| Cc1cccc(NC(=O)c2cc(-c3ccc(C)c(C)c3)nc3ccccc23)c1 | 0.365% (inactive) | – |
| CCCCc1ccc(C(=O)Nc2ccc(S(=O)(=O)Nc3nccs3)cc2)cc1 | 8.65% (inactive) | – |
| Cc1ccc(S(=O)(=O)Nc2ccccc2C(=O)Nc2nc(-c3ccccc3)cs2)cc1 | – | inactive |
| Cc1ccc(-c2cc(C(=O)Nc3ccc(-c4nn[nH]n4)cc3)c3ccccc3n2)cc1C | -8.12% (inactive) | – |
| O=C(Nc1ccc(S(=O)(=O)Nc2nc(-c3ccccc3)cs2)cc1)c1ccc2ccccc2c1 | -1.79% (inactive) | – |
| CC1CCC(C(=O)Nc2ccc([S+](=O)([O-])Nc3nccs3)cc2)CC1 (stereo not given) | 0.932% (inactive) | – |
| Clc1nc(CN2CCOCC2)nc2sc3c(c12)CCCC3 | 4.85% (inactive) | – |
| Cc1ccc(S(=O)(=O)n2cc(C(=O)Nc3ccc(-c4ccccc4)cc3)c3ccccc32)cc1 | 2.67% (inactive) | – |
| O=c1[nH]c(CN2CCOCC2)nc2sc3c(c12)CCC3 | 3.69% (inactive) | – |
| O=c1[nH]c(CCl)nc2sc3c(c12)CCC3 | 2.26% (inactive) | – |
